This is a sample that favours compounds with a hit; in the whole collection about 19% have one here.
DT40 TDP1 CPT: growth inhibition of DT40 Tdp1-/-;hTDP1 cells with camptothecin (screen for TDP1 inhibitors); chicken DT40 Tdp1-/-;hTDP1 cells + 20 nM CPT, ATP luminescence, 48 h; AID 686979; hit rate 12% among 420,000; Potency, µM (doses to about 46.2 µM), hits mostly inhibitors; further: nearly all actives have a fitted effect of over 55% in size
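Cell growth measured by CellTiter-Glo luminescence after a minimum 48 h, 37 C compound exposure with 20 nM CPT in Tdp1-knockout DT40 cells stably expressing hTDP1, seeded 400/well; qHTS titration format.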
KB-3-1 cytotox: KB-3-1 parental cell cytotoxicity. KB-3-1 viability, CellTiter-Glo ATP luminescence, 72 h. Potency, µM (series often up to 46.1 µM), actives largely listed as cytotoxic. hit rate 1.4% among 400,000; further: nearly all actives have a fitted effect of over 60% in size
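Cytotoxicity in the drug-sensitive parental line KB-3-1 was scored as loss of CellTiter-Glo luminescence following 72 h incubation with compound. Values come from curve fitting of normalized concentration-response data.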
HT1080 IDH1KD tx: kills HT-1080 cells with IDH1 knockdown; HT-1080 IDH1 knockdown viability, ATP luminescence, 48 h; Potency, µM (highest dose often 46.1 µM), most hits filed as cytotoxic; hit rate 2% among 360,000; AID 686971
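Using the IDH1-knockdown HT-1080 line run in the same batch and compound series as the NT line, viability after 48 h at 37 °C was determined by CellTiter-Glo luminescence and expressed as % activity.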
HT1080NT lethal: kills 2HG-producing HT-1080-NT fibrosarcoma cells | HT-1080-NT fibrosarcoma viability, CellTiter-Glo ATP luminescence, 48 h | Potency, µM (series often up to 46.1 µM), most hits filed as cytotoxic | hit rate 1.6% among 360,000;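 further: NT is the 2HG producing partner of a matched IDH1 knockdown line; nearly all actives have a fitted effect of over 55% in size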
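Viability of the 2HG-overproducing fibrosarcoma line after 48 hours of compound exposure at 37 degrees C was determined by luminescence with CellTiter-Glo, and concentration-effect curves were then fitted and categorized.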
KB-V1 MDR tox: KB-V1 MDR subline cytotoxicity; KB-V1 MDR cells viability, CellTiter-Glo, 72 h; Potency, µM (titrated, usually from 46.1 µM), actives largely listed as cytotoxic; hit rate 3.4% among 400,000; AID 1347076; further: nearly all actives have a fitted effect of over 60% in size
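Readout: CellTiter-Glo luminescence, 10 min after addition. Cells: KB-V1 MDR subline, 72 h at 37 degrees C with compound. Analysis: corrected, normalized data fitted to concentration-effect curves.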
TDP1 cell noCPT: qHTS for Inhibitors of human tyrosyl-DNA phosphodiesterase 1 (TDP1): qHTS in cells in absence of CPT | DT40 Tdp1-/- hTDP1 cells, no CPT, ATP luminescence, 48 h | Potency, µM (top dose mostly 46.2 µM), usual class: inhibitors | hit rate 15% among 420,000 | AID 686978, 2013; further: nearly all actives have a fitted effect of over 55% in size
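A cellular qHTS used chicken DT40 cells lacking endogenous Tdp1 but carrying stably transfected human TDP1. Compounds were applied without camptothecin, and cell growth kinetics were judged by ATP-dependent luminescence after ≥48 hr.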
Of the large screens only hits and unclear results are named; the others gave an inactive call. The call rests on the fitted dose curve; in most records, active means well fitted curve in the direction sought with a large enough effect; inconclusive means small, poorly fitted or top-dose-only effect, or another doubt; inactive means no such curve, though single readings can be large; an effect the other way counts as inactive or inconclusive.

COc1cccc2c1OC1(C)CC2NC(=O)N1c1cccc(C(=O)N2CCN(c3ccccc3)CC2)c1 (configuration not stated)	DT40 TDP1 CPT inconclusive, TDP1 cell noCPT inconclusive
COc1ccc(-c2nc3cnc(Oc4cccc(Cl)c4)nc3n(C3CC3)c2=O)cc1	none (no result: KB-3-1 cytotox, HT1080 IDH1KD tx, HT1080NT lethal, KB-V1 MDR tox)
COc1cc(OC)cc(-c2nc3nc(C)c(CCC(=O)Nc4ccc(C)cc4C)c(C)n3n2)c1	none (no result: HT1080 IDH1KD tx, HT1080NT lethal)
O=C(COC(=O)c1ccccc1SCC(=O)N1CCCC1)Nc1ccccc1	DT40 TDP1 CPT inconclusive
CCOC(=O)c1cnc(SCC(=O)N2CCOCC2)nc1N	none
COc1ccc(-c2cc(C)no2)cc1S(=O)(=O)NCCCN1CCN(c2ccccc2)CC1	DT40 TDP1 CPT inconclusive, KB-3-1 cytotox inconclusive, KB-V1 MDR tox inconclusive, TDP1 cell noCPT 23µM
O=C1/C(=C/c2ccncc2)CCc2ccccc21	DT40 TDP1 CPT inconclusive, HT1080 IDH1KD tx inconclusive, KB-V1 MDR tox 15µM, TDP1 cell noCPT 23µM
O=C(c1c(F)cccc1F)N(C1CCCCC1)C1CCCCC1	DT40 TDP1 CPT inconclusive, TDP1 cell noCPT 18µM
Cc1cc(NC(=O)COC(=O)c2cc([N+](=O)[O-])ccc2N2CCOCC2)ccc1Br	DT40 TDP1 CPT inconclusive, KB-3-1 cytotox inconclusive, HT1080 IDH1KD tx inconclusive, HT1080NT lethal inconclusive, KB-V1 MDR tox inconclusive, TDP1 cell noCPT 16µM
COCCN1CC(=O)N2C(c3cccc(OC)c3)c3[nH]c4ccccc4c3C[C@H]2C1=O (some centres not stated)	none
COc1ccc(Nc2c(-c3ccc(OC)cc3)nc3cnccn23)cc1	DT40 TDP1 CPT inconclusive, KB-V1 MDR tox inconclusive, TDP1 cell noCPT inconclusive
CCOC(=O)C1CCN(C(=O)c2cccc(N3C(=O)NC4CC3(C)Oc3ccc(C)cc34)c2)CC1 (configuration not stated)	DT40 TDP1 CPT inconclusive
CN(C(=O)c1cccc(NC(=O)Cc2cccc(NC(=O)C3CCCN(C(=O)c4ccccc4)C3)c2)c1)C1CC1 (configuration not stated)	TDP1 cell noCPT inconclusive
COc1ccccc1N1C(=O)c2cccc3cccc(c23)C1=O	none
CN(C(=O)C(=O)c1cn(CC(=O)N2CCCC2)c2ccccc12)C1CCCCC1	none (no result: KB-3-1 cytotox, KB-V1 MDR tox)
COc1cccc(N2C(=O)CSC23C(=O)N(CC(=O)Nc2cc(C)ccc2C)c2ccccc23)c1 (configuration not stated)	DT40 TDP1 CPT inconclusive, TDP1 cell noCPT inconclusive (no result: HT1080 IDH1KD tx, HT1080NT lethal)
O=C(C1CC1)N1CCc2cc(S(=O)(=O)NCC3COc4ccccc4O3)ccc21 (configuration not stated)	DT40 TDP1 CPT inconclusive, KB-V1 MDR tox inconclusive, TDP1 cell noCPT 15µM
NC(=O)c1c(NC(=O)c2c(F)cccc2F)sc2c1CCN(Cc1ccccc1)C2	DT40 TDP1 CPT inconclusive, KB-3-1 cytotox inconclusive, TDP1 cell noCPT 16.4µM
O=C(COC(=O)Cc1c[nH]c2ccccc12)Nc1ccccc1	none
COc1cccc(OC)c1C(=O)Nc1sc2c(c1C#N)CCC2	none
CS(=O)(=O)c1[nH]nc(-c2ccccc2)c1C#N	none
C=C1CCN([C@H](C(=O)NCc2ccco2)C(C)C)S(=O)(=O)c2ccccc21	none
CCOC(=O)Cn1c(S(=O)(=O)Cc2ccccc2)nc2ccccc21	TDP1 cell noCPT inconclusive
c1ccc2c(CCc3c[nH]c4ccccc34)ccnc2c1	DT40 TDP1 CPT 12.6µM, KB-3-1 cytotox inconclusive, TDP1 cell noCPT 15.8µM (no result: HT1080 IDH1KD tx, HT1080NT lethal)
Cc1[nH]n(-c2ccccc2)c(=O)c1N=Nc1ccccc1O	DT40 TDP1 CPT 0.52µM, KB-3-1 cytotox 9.2µM, HT1080 IDH1KD tx 9.2µM, HT1080NT lethal 15µM, TDP1 cell noCPT 0.41µM
O=C1OCC/C1=C1/NCCNC1=O	KB-3-1 cytotox inconclusive, TDP1 cell noCPT inconclusive
Nc1cc(=O)[nH]c(SCCSc2ccccc2F)n1	KB-3-1 cytotox inconclusive, KB-V1 MDR tox inconclusive, TDP1 cell noCPT inconclusive
O=C(C[C@@H]1C/C=C\C[C@@H](NC(=O)OCC2c3ccccc3-c3ccccc32)C(=O)OCCNC1=O)N[C@@H](CO)Cc1ccccc1	DT40 TDP1 CPT 9.2µM, TDP1 cell noCPT 8.2µM
CCCCNc1c(-c2ccc(OC)c(Sc3ccc(OC)cc3)c2)nc2cnccn12	DT40 TDP1 CPT inconclusive, KB-3-1 cytotox inconclusive, HT1080 IDH1KD tx inconclusive, HT1080NT lethal 29.1µM, KB-V1 MDR tox inconclusive, TDP1 cell noCPT 23.1µM
CCc1cccc(NC(=O)C2CCC(CNS(=O)(=O)c3ccc(Br)s3)CC2)c1 (configuration not stated)	DT40 TDP1 CPT inconclusive, TDP1 cell noCPT inconclusive (no result: HT1080 IDH1KD tx, HT1080NT lethal)
COc1ccc(CCN2C(=O)CSC2c2cccc([N+](=O)[O-])c2)cc1OC (configuration not stated)	DT40 TDP1 CPT inconclusive, TDP1 cell noCPT inconclusive
O=C(CSc1nnnn1C1CCCCC1)Nc1cccc(NC(=O)c2ccco2)c1	DT40 TDP1 CPT 5.8µM, HT1080 IDH1KD tx inconclusive, KB-V1 MDR tox inconclusive, TDP1 cell noCPT 4.1µM
COc1ccccc1CN(C)CC(=O)c1c(C)[nH]c2ccccc12	DT40 TDP1 CPT 18µM, TDP1 cell noCPT 18µM (no result: HT1080 IDH1KD tx, HT1080NT lethal)
O=C(Nc1ccc(Cl)cc1Cl)c1cccc(N2C(=O)C=CC2=O)c1	DT40 TDP1 CPT 1µM, HT1080 IDH1KD tx inconclusive, HT1080NT lethal inconclusive, TDP1 cell noCPT 0.58µM
N#CC(C#N)=Cc1ccc(NC(=O)c2ccc(Br)cc2)cc1	DT40 TDP1 CPT 20.6µM, TDP1 cell noCPT 16.4µM
COc1ccc(N(C)S(=O)(=O)c2cccc(C(=O)Nc3nc(C)cs3)c2)cc1	KB-V1 MDR tox inconclusive
C/C(CCc1ccco1)=N/NC(=O)CCC(=O)Nc1ccc(Br)cc1	HT1080 IDH1KD tx inconclusive, HT1080NT lethal inconclusive
CCc1nnc(NC(=O)c2ccc(S(=O)(=O)N3CCCc4ccccc43)cc2)o1	DT40 TDP1 CPT inconclusive, HT1080 IDH1KD tx 7.1µM, HT1080NT lethal inconclusive, KB-V1 MDR tox inconclusive, TDP1 cell noCPT 11µM
COC(=O)c1c(OCc2ccccn2)cc(=O)n2c1CCN(C(=O)c1n[nH]c3c1CCCC3)CC2	none (no result: KB-3-1 cytotox, HT1080 IDH1KD tx, HT1080NT lethal, KB-V1 MDR tox)
Cc1csc(C(C#N)C(=O)c2cc3ccccc3o2)n1 (configuration not stated)	DT40 TDP1 CPT inconclusive, KB-3-1 cytotox inconclusive, HT1080 IDH1KD tx inconclusive, HT1080NT lethal inconclusive, KB-V1 MDR tox 21µM, TDP1 cell noCPT inconclusive
COc1ccc(NC(=O)c2cc(CN3CCCC3)on2)cc1Cl	none (no result: HT1080 IDH1KD tx, HT1080NT lethal)
COc1cc(/C=C(\C#N)C(N)=O)cc(CSc2nc3ccccc3s2)c1O	DT40 TDP1 CPT 15µM, TDP1 cell noCPT 15µM (no result: KB-3-1 cytotox, HT1080 IDH1KD tx, HT1080NT lethal, KB-V1 MDR tox)
Cc1ncc2c(c1CNC(=O)c1ccc3c(c1)OCO3)CCN(C(=O)C1Cc3ccccc3O1)C2 (configuration not stated)	none (no result: KB-3-1 cytotox, HT1080 IDH1KD tx, HT1080NT lethal, KB-V1 MDR tox)

Screening results as filed in PubChem.
